Experimental data taken from PubChem BioAssay.
The source made the active and inactive calls. Unless noted, no rule for the calls is given here.

Tests used:
[1] = HepG2 liver cancer cell viability effects, profiling panel, resazurin fluorescence, 24 h, PK04 Diversity Set (AID 1172); details: higher = more signal
[2] = basal S. cerevisiae growth modulation, no modifier, primary screen, OD600, strain BY4716, 24 h, basal condition (AID 1173); details: OD600, 24 h, higher = more signal, called active from +8 up or from −8 down
[3] = MM1S myeloma cell viability, profiling panel, resazurin fluorescence, basal, 24 h, PK04 Diversity Set (AID 1174); details: higher = more signal, called active from +8 up or from −8 down;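 also: MM1S multiple myeloma cell line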
[4] = target: Dihydroorotate dehydrogenase (quinone), mitochondrial (Plasmodium falciparum (isolate 3D7)) (UniProt Q08210); test: PfDHODH enzyme inhibitors, primary screen, biochemical, C-terminal His tag, absorbance 600 nm (AID 1175); details: DCIP absorbance 600 nm, higher = more signal, called active from +8 up or from −8 down;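 also: recombinant parasite enzyme with a five histidine tag at its C terminus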
[5] = P. aeruginosa biofilm formation inhibitors, primary screen, strain PAO1, LB-PBS medium, absorbance 600 nm (AID 1176); details: P. aeruginosa PAO1 growth/biofilm, A600, 12 h; higher = more signal
[6] = S. cerevisiae RM11-1a growth modifiers, primary screen, strain RM11-1a, OD600, basal, 24 h (AID 1177); details: OD600, 24 h, higher = more signal, called active from +8 up or from −8 down;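 also: cultures grown under basal conditions with no added stressor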
[7] = E. coli acrAB mutant growth effects, primary screen, E. coli filamentation inducers, strain DRC39, OD650, 24 h (AID 1178); details: higher = more signal, called active from +8 up or from −8 down;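 also: growth measured as culture turbidity by optical density at 650 nm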
[8] = E. coli acrAB mutant growth effects, primary screen, E. coli filamentation inducers, strain DRC39, OD650, 48 h (AID 1179);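 also: screen aims at cell division blockers that make cells filament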; details: E. coli DRC39 delta-acrAB growth, higher = more signal, called active from +8 up or from −8 down
[9] = RPMI8226 myeloma cell viability, profiling panel, resazurin fluorescence, basal, 24 h, PK04 Diversity Set (AID 1180); details: higher = more signal;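 also: RPMI8826 multiple myeloma cell line at 5000 cells per well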
[10] = target: E3 ubiquitin-protein ligase XIAP (Homo sapiens) (UniProt P98170); test: XIAP binders, primary screen, biophysical, small-molecule microarray, fluorescence 635 nm (AID 1181); details: small-molecule microarray binding, higher = more signal;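 also: score merges 667 nm emission and signal to noise over triplicate slides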
[11] = tested on: XIP peptide (Xip251-270) binding; test: small-molecule binders of XIP peptide, primary screen, biochemical, small-molecule microarray, fluorescence 635/667 nm, 0.1 µg/mL protein (AID 1182); details: fluorescent protein binding, 635 nm, higher = more signal, called active from +8 up or from −8 down
XIP peptide (Xip251-270) = test: small-molecule binders of XIP peptide, primary screen, biochemical, small-molecule microarray, fluorescence 635/667 nm, 0.5 µg/mL protein (AID 1183); details: small-molecule microarray binding, fluorescence 635 nm; higher = more signal
[12] = Plasmodium falciparum growth inhibition, primary screen, strain 3D7, DAPI fluorescence, 100 nL (AID 1184);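 also: parasites grown inside human red blood cells in medium with human serum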; details: P. falciparum 3D7 growth, 3 d, higher = more signal
[13] = target: Homeobox protein Hox-A13 (Mus musculus) (UniProt Q62424); test: inhibitors of HoxA13-DNA binding, primary screen, biochemical, fluorescence polarization, labeled oligonucleotide (AID 1185); details: 15 min, higher = more signal, called active from +8 up or from −8 down
[14] = inhibitors of hydroxyurea-induced Chk1 phosphorylation, primary screen, imaging, HeLa, phospho-Chk1 antibody, percent positive cells (AID 1186); details: hydroxyurea-induced phospho-Chk1 immunofluorescence imaging, higher = more signal
[15] = inhibitors of hydroxyurea-induced Chk1 phosphorylation, primary screen, imaging, HeLa, phospho-Chk1 nuclear intensity (AID 1187); details: hydroxyurea-induced phospho-Chk1 immunofluorescence imaging, higher = more signal

Sequence of Dihydroorotate dehydrogenase (quinone), mitochondrial (Plasmodium falciparum (isolate 3D7)) (Q08210 whole entry, looked up): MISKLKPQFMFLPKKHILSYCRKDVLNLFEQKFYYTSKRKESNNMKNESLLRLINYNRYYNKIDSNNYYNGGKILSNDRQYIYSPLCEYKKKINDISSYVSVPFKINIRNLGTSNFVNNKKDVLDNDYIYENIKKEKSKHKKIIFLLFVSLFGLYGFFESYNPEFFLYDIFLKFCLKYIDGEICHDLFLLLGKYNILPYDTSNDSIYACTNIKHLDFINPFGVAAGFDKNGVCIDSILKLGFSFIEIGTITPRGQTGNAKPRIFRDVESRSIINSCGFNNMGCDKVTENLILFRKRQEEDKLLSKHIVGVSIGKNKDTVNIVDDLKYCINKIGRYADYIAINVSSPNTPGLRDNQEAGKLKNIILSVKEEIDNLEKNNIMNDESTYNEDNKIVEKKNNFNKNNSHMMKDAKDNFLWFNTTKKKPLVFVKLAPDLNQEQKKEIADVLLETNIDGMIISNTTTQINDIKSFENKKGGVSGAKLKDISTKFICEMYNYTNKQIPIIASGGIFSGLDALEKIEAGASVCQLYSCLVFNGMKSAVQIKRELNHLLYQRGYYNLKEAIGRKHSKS
Sequence of Homeobox protein Hox-A13 (Mus musculus) (Q62424 whole entry, looked up): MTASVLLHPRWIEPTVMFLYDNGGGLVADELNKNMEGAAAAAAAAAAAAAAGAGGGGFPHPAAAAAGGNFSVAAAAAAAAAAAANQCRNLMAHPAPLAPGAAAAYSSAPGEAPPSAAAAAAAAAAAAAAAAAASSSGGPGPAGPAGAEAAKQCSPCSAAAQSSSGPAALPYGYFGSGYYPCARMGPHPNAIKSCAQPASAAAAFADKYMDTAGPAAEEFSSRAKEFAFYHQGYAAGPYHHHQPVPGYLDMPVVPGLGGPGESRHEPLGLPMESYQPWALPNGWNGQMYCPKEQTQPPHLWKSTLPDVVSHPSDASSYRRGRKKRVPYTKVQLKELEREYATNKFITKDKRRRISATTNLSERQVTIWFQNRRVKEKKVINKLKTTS
Sequence of E3 ubiquitin-protein ligase XIAP (Homo sapiens) (P98170 whole entry, looked up): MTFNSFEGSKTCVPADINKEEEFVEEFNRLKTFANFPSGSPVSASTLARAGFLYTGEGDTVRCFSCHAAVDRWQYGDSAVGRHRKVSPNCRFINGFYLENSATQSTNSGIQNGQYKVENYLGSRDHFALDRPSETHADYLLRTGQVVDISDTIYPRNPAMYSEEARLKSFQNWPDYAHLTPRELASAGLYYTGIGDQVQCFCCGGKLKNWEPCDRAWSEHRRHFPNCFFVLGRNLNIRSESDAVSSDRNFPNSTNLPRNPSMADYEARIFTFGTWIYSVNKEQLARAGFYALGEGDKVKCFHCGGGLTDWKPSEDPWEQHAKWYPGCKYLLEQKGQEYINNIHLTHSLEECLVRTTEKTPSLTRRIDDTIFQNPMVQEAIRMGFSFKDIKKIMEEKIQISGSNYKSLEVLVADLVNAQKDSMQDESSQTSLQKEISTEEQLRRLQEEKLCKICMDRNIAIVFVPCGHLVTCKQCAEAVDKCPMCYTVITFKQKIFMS

Compound	z-score [1]	z-score [2]	z-score [3]	composite z-score [4]	z-score [5]	z-score [6]	z-score [7]	z-score [8]	z-score [9]	composite z-score [10]	composite z-score [11]	composite z-score (XIP peptide (Xip251-270))	z-score [12]	z-score [13]	z-score [14]	z-score [15]
NC(=O)NCC#Cc1ccc2c(c1)[C@]1(C(=O)N2)[C@H](C(=O)N2CCN(c3ncccn3)CC2)[C@H]2C(=O)O[C@H](c3ccccc3)[C@H](c3ccccc3)N2[C@@H]1c1ccc(O)cc1	-0.727	1.14 (inactive)	-0.234 (inactive)	-2.21 (inactive)	1.16 (inactive)	0.939 (inactive)	-0.192 (inactive)	-0.15 (inactive)	-1.36	-0.0577	-0.0728 (inactive)	0.58	1.79	-1.83 (inactive)	0.161 (inactive)	0.359 (inactive)
COc1ccc(CCNC(=O)[C@@]2(Sc3ccc(C)cc3)CC(=O)N(Cc3ccccc3C(F)(F)F)[C@@H]2c2ccc(CO)cc2I)cc1	0.267	-5.78 (inactive)	-2.05 (inactive)	-1.6 (inactive)	-0.171 (inactive)	-1.77 (inactive)	0.0424 (inactive)	0.189 (inactive)	-1.72	0.1	0.232 (inactive)	0.853	-0.77	-2.7 (inactive)	0.17 (inactive)	0.68 (inactive)
C=CCC(OC(C)=O)[C@@H]1[C@@H](N(Cc2cccc3ccccc23)C(=O)Cc2ccc(F)cc2)c2cc(OCCCO)ccc2N1C(=O)c1ccc2ccccc2c1 (stereo not given in full)	0.921	0.274 (inactive)	0.697 (inactive)	0.339 (inactive)	-0.0057 (inactive)	0.036 (inactive)	0.655 (inactive)	0.83 (inactive)	0.276	0.34	-1.12 (inactive)	-0.277	-1.85	-1.39 (inactive)	-0.457 (inactive)	-0.395 (inactive)
CCCC[C@@H](O)C1=C(COC)C[C@H]2C(=O)N(Cc3ccccc3)C(=O)[C@H]2[C@H]1CO	0.111	-1.22 (inactive)	-1.61 (inactive)	-0.401 (inactive)	-0.496 (inactive)	0.643 (inactive)	0.418 (inactive)	0.722 (inactive)	0.126	-0.0525	1.47 (inactive)	0.782	0.553	-4.13 (inactive)	-0.187 (inactive)	0.274 (inactive)
Cc1ccc(S[C@]2(C(=O)O)CC(=O)N(C3CCCCC3)[C@@H]2c2ccc(CO)cc2I)cc1	0.465	-1.67 (inactive)	-0.353 (inactive)	-0.664 (inactive)	-0.137 (inactive)	-0.92 (inactive)	0.475 (inactive)	0.0129 (inactive)	-0.74	-0.0525	2.84 (inactive)	0.526	-0.348	-5.25 (inactive)	0.542 (inactive)	0.675 (inactive)
CCCN1C(=O)[C@@]2(Cc3ccccc31)N=C(c1ccc(OCCCO)cc1)O[C@H]2c1ccccc1	0.293	-3.07 (inactive)	-2 (inactive)	-0.172 (inactive)	-0.124 (inactive)	0.806 (inactive)	-0.305 (inactive)	-1.03 (inactive)	-1.7	-0.212	0.468 (inactive)	0.828	-1.65	-6.04 (inactive)	-0.0494 (inactive)	0.365 (inactive)
CCOC(=O)C[C@H]1[C@H](OC(=O)c2cc3ccccc3oc2=O)[C@@H](NC(=O)c2ccc3ccccc3n2)c2cc(OCCCO)ccc2N1C(=O)Cc1ccc(OC)cc1	1.16	-0.105 (inactive)	-0.76 (inactive)	-0.543 (inactive)	-1 (inactive)	0.796 (inactive)	0.662 (inactive)	0.0535 (inactive)	-0.284	-0.173	-0.816 (inactive)	0.71	-1.42	-3.15 (inactive)	0.458 (inactive)	-0.301 (inactive)
CCOC(=O)C[C@H]1[C@H](OC(=O)c2ccc(C(=O)c3ccccc3)cc2)[C@@H](NC(=O)c2ccc(-c3ccccc3)cc2)c2cc(OCCCO)ccc2N1C(=O)Cc1ccc(OC)cc1	0.247	0.401 (inactive)	-0.176 (inactive)	0.25 (inactive)	-0.358 (inactive)	0.225 (inactive)	-0.224 (inactive)	0.424 (inactive)	-0.0952	-0.0994	-0.555 (inactive)	-0.187	-0.75	-1.41 (inactive)	0.0183 (inactive)	0.25 (inactive)
COc1cccc(C)c1NC(=O)O[C@H]1[C@H](OC(=O)Nc2ccccc2-c2ccccc2)[C@H](OC(=O)Nc2ccccc2-c2ccccc2)[C@@H](OC)O[C@@H]1CO	-0.589	-0.342 (inactive)	-1.13 (inactive)	-0.0569 (inactive)	1.11 (inactive)	1.25 (inactive)	-0.469 (inactive)	0.0517 (inactive)	-0.575	0.248	0.201 (inactive)	0.729	-2.51	-1.28 (inactive)	-0.8 (inactive)	-1.12 (inactive)
C=CC[C@@]1(C(=O)NCCCOC)N=C(c2ccc(OCCCO)cc2)O[C@@H]1c1ccccc1	-0.843	-1.85 (inactive)	-0.203 (inactive)	-1.65 (inactive)	-0.375 (inactive)	-1.27 (inactive)	-0.12 (inactive)	1.13 (inactive)	-0.1	0.065	1.42 (inactive)	0.805	-1.95	-4.75 (inactive)	-0.339 (inactive)	-0.343 (inactive)
